Consider 26 compounds from PubChem BioAssay.

Active and inactive are the calls of the source. Unless noted, how the calls were made is not given here.

The subject of assay [1] is XIP peptide (Xip251-270) binding. Description: small-molecule binders of XIP peptide, primary screen, biochemical, small-molecule microarray, fluorescence 635/667 nm, 0.1 µg/mL protein (AID 1182). To be noted: fluorescent protein binding, 635 nm, higher = more signal, called active from +8 up or from −8 down.
Assay [2] deals with XIP peptide (Xip251-270). Description: small-molecule binders of XIP peptide, primary screen, biochemical, small-molecule microarray, fluorescence 635/667 nm, 0.5 µg/mL protein (AID 1183). To be noted: small-molecule microarray binding, fluorescence 635 nm; higher = more signal.
Assay [3] can be described thus: Plasmodium falciparum growth inhibition, primary screen, strain 3D7, DAPI fluorescence, 100 nL (AID 1184).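 Further: parasites grown inside human red blood cells in medium with human serum.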 The following applies: P. falciparum 3D7 growth, 3 d, higher = more signal.
For assay [4], the target named is Homeobox protein Hox-A13 (Mus musculus) (UniProt Q62424). Kind of assay: inhibitors of HoxA13-DNA binding, primary screen, biochemical, fluorescence polarization, labeled oligonucleotide (AID 1185). The following applies: 15 min, higher = more signal, called active from +8 up or from −8 down. Background: Polarisation of emitted light reports the rotation of a fluorescent probe.
Sequence of Homeobox protein Hox-A13 (Mus musculus) (Q62424 whole entry, looked up): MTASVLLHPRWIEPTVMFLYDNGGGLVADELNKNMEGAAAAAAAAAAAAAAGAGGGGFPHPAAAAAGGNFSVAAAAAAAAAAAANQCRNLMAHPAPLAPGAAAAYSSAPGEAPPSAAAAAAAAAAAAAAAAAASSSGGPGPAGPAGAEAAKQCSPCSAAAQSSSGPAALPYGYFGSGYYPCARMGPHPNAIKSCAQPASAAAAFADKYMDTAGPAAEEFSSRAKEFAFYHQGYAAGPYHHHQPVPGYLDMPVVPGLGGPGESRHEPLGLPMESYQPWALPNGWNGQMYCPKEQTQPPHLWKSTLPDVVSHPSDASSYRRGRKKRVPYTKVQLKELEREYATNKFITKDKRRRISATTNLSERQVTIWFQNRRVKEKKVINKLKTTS

Assay [5] can be described thus: inhibitors of hydroxyurea-induced Chk1 phosphorylation, primary screen, imaging, HeLa, phospho-Chk1 antibody, percent positive cells (AID 1186). To be noted: hydroxyurea-induced phospho-Chk1 immunofluorescence imaging, higher = more signal.
A short description of assay [6]: inhibitors of hydroxyurea-induced Chk1 phosphorylation, primary screen, imaging, HeLa, phospho-Chk1 nuclear intensity (AID 1187). The following applies: hydroxyurea-induced phospho-Chk1 immunofluorescence imaging, higher = more signal.

Turning to `COc1ccc(-c2cc3c(c(CCc4ccccc4)n2)[Si](C(C)C)(C(C)C)O[C@H]3c2ccccc2)cn1`, the composite z-score in assay [1] was -0.269 (inactive); in assay [2], -0.179. The z-score is -1.41 in assay [3], -1.35 (inactive) in assay [4], -0.0745 (inactive) in assay [5] and -0.194 (inactive) in assay [6].

For the compound `CCCCN1CC=CC23O[C@@H]4/C=C\CCCOC(=O)C4[C@H]2C(=O)N(CCCCCCO)[C@@H]3C1=O` (stereo partly specified), the composite z-score in assay [1] was 0.723 (inactive); in assay [2], 0.803. In addition, the z-score was -0.165 in assay [3], -4.71 (inactive) in assay [4], -0.624 (inactive) in assay [5] and -0.137 (inactive) in assay [6].

On to `COCCOC(=O)N1C(=O)[C@@]2(c3cc(C#CCNC(N)=O)ccc31)[C@H](C(N)=O)[C@H]1C(=O)O[C@H](c3ccccc3)[C@H](c3ccccc3)N1[C@@H]2c1ccc(O)cc1`, for which the figures for the composite z-score in assay [1] and in assay [2] were 0.201 (inactive) and -0.532, respectively. The z-score in assay [3] is 1.75; in assay [4], -3.48 (inactive); in assay [5] it was 0.319 (inactive); in assay [6] it was 0.888 (inactive).

In the case of `CCCCCCCCCCC(O)C1C=CC2C(=O)N(C)C(=O)C2N1Nc1ccccc1` (stereo unspecified), the composite z-score in assay [1] was 1.04 (inactive); in assay [2] it was -1.39. Besides, the z-score is -0.0339 in assay [3], -2.87 (inactive) in assay [4], 0.999 (inactive) in assay [5] and 0.135 (inactive) in assay [6].

Take `COC(=O)[C@@]1(Cc2ccc(OC)cc2)[C@@H]2[C@@H](CC(=O)[C@H]2CC(=O)C(=O)N(C)C)CN1C(=O)c1ccccc1`: the results for the composite z-score in assay [1] and in assay [2] were 0.206 (inactive) and 0.516, respectively. The z-score was -1.56 in assay [3], -2.61 (inactive) in assay [4], 0.0341 (inactive) in assay [5] and -1.04 (inactive) in assay [6].

Regarding `C[C@]1(C(=O)NCC(F)(F)F)c2ccccc2C(=O)N(Cc2cc(C(F)(F)F)cc(C(F)(F)F)c2)[C@H]1c1ccc(CO)cc1`, the composite z-score in assay [1] is 0.0939 (inactive); in assay [2], 0.21. Also, the z-score in assay [3] was 0.528; in assay [4] it was -3.48 (inactive); in assay [5], -0.496 (inactive); in assay [6] it was -0.308 (inactive).

On to `COC(=O)[C@@]1(Cc2ccc(F)cc2)[C@H]2c3cc(C(=O)N4CCCC4)n(CCc4c[nH]c5cc(F)ccc45)c3C[C@H]2CN1C(=O)c1ccccc1`, for which the values for the composite z-score in assay [1] and in assay [2] were 0.0421 (inactive) and 0.684, respectively. In addition, the z-score in assay [3] is -1.4; in assay [4], -2.5 (inactive); in assay [5], -0.332 (inactive); in assay [6], -0.589 (inactive).

On to `CN(C)C(=O)[C@]1(CCS(=O)(=O)c2ccccc2)N=C(c2ccc(OCCCO)cc2)O[C@@H]1c1ccccc1CN=[N+]=[N-]`, for which the composite z-score in assay [1] was 0.556 (inactive); in assay [2], 0.816. Moreover, the z-score in assay [3] is -2.13; in assay [4], -4.39 (inactive); in assay [5], -0.376 (inactive); in assay [6], -0.0306 (inactive).

For the compound `CCc1cccc(NC(=O)O[C@H]2[C@H](OC(=O)Nc3ccccc3-c3ccccc3)[C@H](OC(=O)Nc3ccccc3-c3ccccc3)[C@@H](OC)O[C@@H]2CO)c1`, the figures for the composite z-score in assay [1] and in assay [2] were 0.187 (inactive) and 0.591, respectively. Further, the z-score was -2.53 in assay [3], -1.39 (inactive) in assay [4], -0.36 (inactive) in assay [5] and 0.0172 (inactive) in assay [6].

Take `COCCOC(=O)N1C(=O)[C@@]2(c3cc(C#CCC(C(=O)OC)C(=O)OC)ccc31)[C@H](C(N)=O)[C@H]1C(=O)O[C@H](c3ccccc3)[C@H](c3ccccc3)N1[C@@H]2c1ccccc1OCCO`: the composite z-score in assay [1] was 0.286 (inactive); in assay [2], 0.575. In addition, the z-score in assay [3] is -1.93; in assay [4], -2.49 (inactive); in assay [5], -0.663 (inactive); in assay [6], -1.57 (inactive).

On to `C=C(C(=O)CC[C@@H](OC(=O)c1cccnc1)c1cccc(OCCO)c1)C(C)C`, for which the composite z-score in assay [1] is -0.0726 (inactive); in assay [2], 0.61. Moreover, the z-score was -2.56 in assay [3], -3.51 (inactive) in assay [4], -0.361 (inactive) in assay [5] and 0.519 (inactive) in assay [6].

With `COC(=O)C1=CC(CCCO)=CC(c2ccc(CN3CCCC3)cc2)N(C)C=C1C(=O)OC` (stereo unspecified), the composite z-score was 0.736 (inactive) in assay [1] and 0.873 in assay [2]. Moreover, the z-score in assay [3] is 0.34; in assay [4], -6.09 (inactive); in assay [5], -0.118 (inactive); in assay [6] it was -0.428 (inactive).

As for `C=C(CCCC)C(=O)CC[C@H](OC(=O)c1ccccc1-c1ccccc1C(=O)O)c1cccc(OCCO)c1`, the composite z-score is -0.459 (inactive) in assay [1] and 0.614 in assay [2]. The z-score is -2.65 in assay [3], -6.4 (inactive) in assay [4], 1.01 (inactive) in assay [5] and 0.182 (inactive) in assay [6].

Regarding `C=CCNC(=O)[C@@H]1[C@H]2C(=O)O[C@H](c3ccccc3)[C@H](c3ccccc3)N2[C@H](c2ccc(O)cc2)[C@@]12C(=O)Nc1ccc(C#CC3=CCCCC3)cc12`, the composite z-score in assay [1] was 1.79 (inactive); in assay [2] it was 0.716. The z-score in assay [3] is 0.155; in assay [4], 0.828 (inactive); in assay [5], 0.0206 (inactive); in assay [6], -0.275 (inactive).

As for `C=C(CC1([C@@H](NP(=O)(c2ccccc2)c2ccccc2)[C@H]2C[C@@H]2CCCC)CC1)c1cccc(OC)c1`, the values for the composite z-score in assay [1] and in assay [2] were -0.68 (inactive) and -0.207, respectively. Moreover, the z-score in assay [3] is -0.0814; in assay [4], -1.55 (inactive); in assay [5], 0.731 (inactive); in assay [6] it was 0.788 (inactive).

Turning to `[N-]=[N+]=NCc1ccccc1[C@H]1OC(c2ccc(OCCCO)cc2)=N[C@@]1(Cc1ccccc1N=[N+]=[N-])C(=O)N1CCOCC1`, the composite z-score in assay [1] was -0.185 (inactive); in assay [2], 0.604. In addition, the z-score in assay [3] was -2.27; in assay [4] it was -1.45 (inactive); in assay [5], -0.332 (inactive); in assay [6] it was 0.0967 (inactive).

Take `C=CCC(OC(C)=O)[C@@H]1[C@@H](N(Cc2ccc(-c3ccccc3)cc2)C(=O)Cc2ccc(OC)cc2)c2cc(OCCCO)ccc2N1C(=O)c1ccc2ccccc2c1` (stereo partly specified): the composite z-score in assay [1] was -0.965 (inactive); in assay [2], -0.0698. In addition, the z-score in assay [3] is -2.9; in assay [4], -1.72 (inactive); in assay [5] it was 0.443 (inactive); in assay [6], 0.209 (inactive).

`C=CCNC(=O)[C@@H]1[C@H]2C(=O)O[C@H](c3ccccc3)[C@H](c3ccccc3)N2[C@H](c2ccc(OCCO)cc2)[C@@]12C(=O)Nc1ccc(C#CCNC(N)=O)cc12`: the composite z-score is 2.5 (inactive) in assay [1] and 0.561 in assay [2]. Besides, the z-score in assay [3] is 0.175; in assay [4], -3.63 (inactive); in assay [5], 0.286 (inactive); in assay [6], 0.0132 (inactive).

On to `O=C1O[C@@H](c2ccccc2)[C@@H](c2ccccc2)N2[C@@H](c3ccc(OCCO)cc3)[C@]3(C(=O)Nc4ccc(C#CC5=CCCCC5)cc43)[C@@H](C(=O)Nc3nc4ccccc4s3)[C@H]12`, for which the composite z-score in assay [1] was -0.487 (inactive); in assay [2] it was 0.646. The z-score in assay [3] was -1.38; in assay [4], -15.3 (active); in assay [5] it was -0.176 (inactive); in assay [6], -0.282 (inactive).

For `C=C(CCCC)/C(=C/C[C@@H](OC(C)=O)c1ccc(OCCO)cc1)c1cc(C(=O)OC)ccc1OC`, the composite z-score in assay [1] was 0.952 (inactive); in assay [2] it was 0.633. For the same compound, the z-score in assay [3] is -3.06; in assay [4] it was -4.07 (inactive); in assay [5] it was 0.526 (inactive); in assay [6], 0.765 (inactive).

With `C=CCC(OC(C)=O)[C@@H]1[C@@H](N(Cc2ccc(-c3ccccc3)cc2)C(=O)Cc2ccc(OC)cc2)c2cc(OCCCO)ccc2N1C(=O)Cc1ccc(OC)cc1` (stereo partly specified), the values for the composite z-score in assay [1] and in assay [2] were 0.497 (inactive) and -0.243, respectively. The z-score in assay [3] is -1.97; in assay [4] it was -2.75 (inactive); in assay [5], 0.684 (inactive); in assay [6], 0.763 (inactive).

Consider `COCCOC(=O)N1C(=O)[C@@]2(c3cc(C#CC4=CCCCC4)ccc31)[C@H](C(=O)N1CCCCCCC1)[C@H]1C(=O)O[C@H](c3ccccc3)[C@H](c3ccccc3)N1[C@@H]2c1ccccc1OCCO`, for which the composite z-score in assay [1] is 0.502 (inactive); in assay [2], 0.712. In addition, the z-score was -2.04 in assay [3], 3.21 (inactive) in assay [4], -0.245 (inactive) in assay [5] and -0.178 (inactive) in assay [6].

For the compound `CCCCCN1CC=CC23O[C@@H]4/C=C\CCCOC(=O)C4[C@H]2C(=O)N(CCCCCO)[C@@H]3C1=O` (stereo partly specified), the composite z-score was 0.388 (inactive) in assay [1] and 0.199 in assay [2]. Further, the z-score in assay [3] was 0.0701; in assay [4], -4.75 (inactive); in assay [5] it was 0.726 (inactive); in assay [6], 0.576 (inactive).

Turning to `Cc1ccc(N2C(=O)c3ccccc3[C@@H](C(=O)NCCN3CCOCC3)[C@@H]2c2ccc(CO)cc2)nc1`, the results for the composite z-score in assay [1] and in assay [2] were 0.0616 (inactive) and 0.669, respectively. Besides, the z-score in assay [3] was 1.41; in assay [4], -1.67 (inactive); in assay [5], 0.0197 (inactive); in assay [6], 0.274 (inactive).

For `COCCOC(=O)N1C(=O)[C@@]2(c3cc(C#CCNC(N)=O)ccc31)[C@H](c1ccc(O)cc1)N1[C@H](c3ccccc3)[C@H](c3ccccc3)OC(=O)[C@H]1[C@@H]2C(=O)N1CCc2cc(OC)c(OC)cc2C1`, the composite z-score is -0.0561 (inactive) in assay [1] and 0.329 in assay [2]. Also, the z-score in assay [3] is -0.0011; in assay [4], -1.73 (inactive); in assay [5], 0.0017 (inactive); in assay [6] it was -0.0878 (inactive).

Regarding `C=CC[C@@]1(C(=O)NCCCOC)N=C(c2ccc(OCCCO)cc2)O[C@@H]1c1ccccc1CN=[N+]=[N-]`, the composite z-score in assay [1] was 0.204 (inactive); in assay [2] it was 0.44. Further, the z-score in assay [3] is -2.25; in assay [4], -5.2 (inactive); in assay [5], -0.551 (inactive); in assay [6], -0.721 (inactive).
